Test results: the OligoGym collection

Target: C1QTNF1
Assay: pooled miR-30 sensor sort-seq; sequence = guide strand
Conditions: shRNA
Also: reference of the scale not given here.

| Sequence | sensor-assay potency score (higher = more potent) |
| --- | --- |
| TAGGTGTCCAGCTCCTCGCTGA | -0.37 |
| TAGAACTTGCCGGTGAACATGT | 0.14 |
| TCGATCTCCGCGGTCACCCTTC | -1.09 |
| AAGATAGTGATGTTGATCTGGG | -0.107 |
| TTCATGTTGTTCTTCAGCCCTC | -0.239 |
| TAGGTCTCCTTCTGGTTCCAGG | -0.883 |
| TCACAGCAGCGCAAGCACCGGG | -0.832 |
| TAGCAGTAGAACTTGCCGGTGA | 0.148 |
| TTGTTCTTCAGCCCTCTCGGCA | -1.05 |
| TGTATTTTTCATGTTGTTCTTC | 0.442 |
| TTGGAGGCCTCGATCTCCGCGG | -1.29 |
| TAGAGGTTCACGAACTCCGTGT | 0.258 |

Target: C1orf101
Assay: as above
Conditions: shRNA

| Sequence | sensor-assay potency score (higher = more potent) |
| --- | --- |
| TTGGTTTCCTCTAATCTCCTTT | 0.267 |
| TTGACTTCCATGTCTGTGCTTC | 0.808 |
| TCTAACTTAATAGTACTTCTGG | 0.677 |
| TAAACAACCACTCTGTGCCATA | -0.921 |
| TAACTCTATAGTACCACAGAAA | -1.26 |
| TTCATGTAAACAACCACTCTGT | 0.256 |
| TTGTATTGTGCCATCATCCAAA | -0.463 |
| TAGTGCATCATCTTTTGTCATT | -1.07 |
| TAAAAACACAGCAATCTCCAGA | -0.0485 |
| TAACTTAATAGTACTTCTGGTA | -0.353 |
| TTGAATATTCACTAGGTCGAAA | -0.467 |
| TTGATAGATTTCCATGTCCTGC | -1.09 |

Target: C1orf105
Assay: as above
Conditions: shRNA

| Sequence | sensor-assay potency score (higher = more potent) |
| --- | --- |
| TTCATTTCTTGACATGTGGAGC | -1.06 |
| TTTCATTTCTTGACATGTGGAG | 0.0387 |
| TAGTGAATGTTTTCTGTTGGGA | 0.127 |
| TAAGCCAAGGAATCTTGTCAAA | -1.39 |
| TTTTCATTTCTTGACATGTGGA | -0.589 |
| TTTGGGTTGATGAAGACTCATT | -1.17 |
| TTGACATGTGGAGCACAGCTGT | -0.883 |
| TTCTGGGCAAGGAAGAACGTTG | -0.752 |
| TACAATTCTCAAAGGATGCTTT | -0.234 |
| AACATCTGGAACTTGAAACAAA | -0.678 |
| TATAACTCATACAATTCTCAAA | -1.37 |
| TTGCCTATTGGTTCCTTTCTGG | 0.0888 |

Target: C1orf106
Assay: as above
Conditions: shRNA

| Sequence | sensor-assay potency score (higher = more potent) |
| --- | --- |
| TTATTGAAGTATTTAGCACTAA | -0.34 |
| TCTAGCAAGACAATACACCACC | -0.714 |
| TATATAAGGAGATAGAGGCTGT | 0.0357 |
